Test results: PubChem BioAssay (Tox21)
Records with an inconclusive call do not appear. The source made the active and inactive calls. The call rests on the fitted dose curve; in most records, active means well fitted cell-killing curve with a large enough effect in the repeat runs; inconclusive means weak or mixed curves, or effect the other way; inactive means flat fitted curve, though single readings scatter.

Assay: cAMP Responsive Elements (CRE) small molecule antagonists, cell-based qHTS assay: qHTS cell viability counter screen (AID 2060913); further: nearly all actives have a fitted effect of over 40% in size
Conditions: CRE-bla HEK293T viability, CellTiter-Glo luminescence, 5 h; series mostly up to 92.4 µM; viability change, negative = cytotoxic: at the top concentration
Method in brief: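 Steps: cells plated and held 18 hrs at 37 C/5% CO2; compounds and NKH477 (0.25 uM final) added; 3 hrs incubation; reporter substrate read; CellTiter-Glo added to measure cytotoxicity by luminescence.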
On the % scale 0 is the no-effect control and ±100 the full control effect.

SMILES | viability change, negative = cytotoxic | Potency
CC(O)CC(C)O (centres undefined) | 8.14% (inactive) | 
CC(C)(C)C(=O)CCc1ccc(Cl)cc1 | -0.703% (inactive) | 
C1CCCCC1 | 0.926% (inactive) | 
CCOC(=O)C(=O)c1csc(NC=O)n1 | -5.1% [at 42.5 µM] (inactive) | 
O=C(O)CNC(=O)c1ccc(CO)o1 | 0.116% (inactive) | 
C=C(C)C1CC=C(C)C(=O)C1 (centres undefined) | 5.4% (inactive) | 
O=C(O)c1cc(O)c2c(c1)C(=O)c1cccc(O)c1C2=O | -4.6% (inactive) | 
CC(=O)OCC(=O)[C@H]1CC[C@H]2[C@@H]3CCC4=CC(=O)CC[C@]4(C)[C@H]3CC[C@]12C | 4.72% [at 42.5 µM] (inactive) | 
CCN(CC)c1ccc2c(-c3ccccc3C(=O)O)c3ccc(=[N+](CC)CC)cc-3oc2c1 | -12% (inactive) | 
C/C=C(\C)C(=O)OCC/C=C\CC | 3.28% (inactive) | 
COc1ccccc1C=O | 16.4% (inactive) | 
CC[C@]1(O)C[C@H]2CN(CCc3c([nH]c4ccccc34)[C@@](C(=O)OC)(c3cc4c(cc3OC)N(C=O)[C@H]3[C@@](O)(C(=O)OC)[C@H](OC(C)=O)[C@]5(CC)C=CCN6CC[C@]43[C@@H]65)C2)C1 | 1.22% [at 42.5 µM] (inactive) | 
CN1CCC(=C2c3ccccc3Sc3ccccc32)CC1 | -6.69% [at 42.5 µM] (inactive) | 
COc1ccc2cccc(CCNC(C)=O)c2c1 | -1.08% [at 42.5 µM] (inactive) | 
CCC(=O)CC(C)CC (centres undefined) | -1.01% [at 0.349 µM] (inactive) | 
C#C[C@]1(O)CC[C@H]2[C@@H]3CCC4=CC(=O)CC[C@@H]4[C@H]3CC[C@@]21C |  | inactive
Nc1cc(Cl)c(N)c(Cl)c1 |  | inactive
COc1ccc2[nH]c(S(=O)Cc3ncc(C)c(OC)c3C)nc2n1 (centres undefined) | 0.723% [at 42.5 µM] (inactive) | 
CCC=O | -0.747% (inactive) | 
CC(=O)OC/C=C(\C)CCC=C(C)C | -6.07% (inactive) | 

SMILES | viability change, negative = cytotoxic | Potency
COc1ccc(C)cc1 | -0.0186% (inactive) | 
CC(=O)OC(C)C[N+](C)(C)C (centres undefined) | 1.45% [at 42.5 µM] (inactive) | 
CCN1CCOCC1 | -5.95% (inactive) | 
CCC(C)(CCC(C)C)C(=O)[O][Sn]([CH3])([CH3])[O]C(=O)C(C)(CC)CCC(C)C (centres undefined) | -2.88% (inactive) | 
Cc1ncc([N+](=O)[O-])n1CC(O)CCl (centres undefined) | -0.776% [at 42.5 µM] (inactive) | 
CCOCCO |  | inactive
NC(=O)c1ccc([N+](=O)[O-])cc1Cl |  | inactive
O=C(c1ccc(F)cc1)C1CCN(CCn2c(=S)[nH]c3ccccc3c2=O)CC1 | 4.83% [at 42.5 µM] (inactive) | 
c1ccsc1 | 12.7% (inactive) | 
COC(=O)[C@@H](N)Cc1ccc(O)c(O)c1 | -0.963% [at 42.5 µM] (inactive) | 
OC[C@H]1O[C@@H]2O[C@H]3[C@H](O)[C@@H](O)[C@@H](O[C@H]4[C@H](O)[C@@H](O)[C@@H](O[C@H]5[C@H](O)[C@@H](O)[C@@H](O[C@H]6[C@H](O)[C@@H](O)[C@@H](O[C@H]7[C@H](O)[C@@H](O)[C@@H](O[C@H]8[C@H](O)[C@@H](O)[C@@H](O[C@H]9[C@H](O)[C@@H](O)[C@@H](O[C@H]1[C@H](O)[C@H]2O)O[C@@H]9CO)O[C@@H]8CO)O[C@@H]7CO)O[C@@H]6CO)O[C@@H]5CO)O[C@@H]4CO)O[C@@H]3CO | 12% [at 42.5 µM] (inactive) | 
O=C1O[C@H]([C@@H](O)CO)C(O)=C1O |  | inactive
Cl[Si](Cl)(c1ccccc1)c1ccccc1 | 4.97% (inactive) | 
COC(=O)CCSCCC(=O)OC | -1.72% (inactive) | 
Cc1nnc(NS(=O)(=O)c2ccc(N)cc2)s1 |  | inactive
CN(C(=O)CCCOc1ccc2[nH]c(=O)ccc2c1)C1CCCCC1 | -1.85% [at 42.5 µM] (inactive) | 
CNC(=O)Oc1ccc2c(c1)[C@]1(C)CCN(C)[C@@H]1N2C |  | inactive
CCC(CO)(CO)COCC(CC)(CO)CO | 1.65% (inactive) | 
CCCCCCCCC(=O)OCC | -0.767% (inactive) | 
